{"source": "PubChem BioAssay (NCI)", "note": "Compounds without any hit were thinned out: in the full panel of roughly 79,000, 15% have a hit. Values without a mark were called inactive. Active and inactive are the calls of the source. No stated cut-off is given here; in the data, active means growth inhibition above about 70%; inactive means the rest.", "data": [{"test": "NCI Yeast Anticancer Drug Screen. Data for the rad50 strain (AID 155);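 further: 0% = growth of vehicle-only cultures of the same strain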", "details": "S. cerevisiae rad50 strain growth inhibition; at 50.0 µM; active compounds read high", "procedure,_shortened": "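Compounds were tested on a yeast strain with an engineered DNA damage repair alteration; the reported value is growth inhibition normalised to vehicle treatment.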", "values": [{"smiles": "CC(=O)Sc1ccc(Br)cc1", "growth inhibition": "45.3%"}, {"smiles": "CC(C)OCc1cccc2ccnc(COC(C)C)c12", "growth inhibition": "20.8%"}, {"smiles": "Nc1ccc2c(c1)C(=O)c1ccccc1-2", "growth inhibition": "68.2%"}, {"smiles": "O=C1Nc2ccc([N+](=O)[O-])c3c([N+](=O)[O-])ccc1c23", "growth inhibition": "79% (active)"}, {"smiles": "Cc1ccc(NC(=O)Oc2ccc(C(C)(C)C)cc2Br)cc1NC(=O)Oc1ccc(C(C)(C)C)cc1Br", "growth inhibition": "40.1%"}, {"smiles": "O=C1C(Cl)=C(Nc2ccc(S(=O)(=O)O)cc2)C(=O)c2ccccc21", "growth inhibition": "99.5% (active)"}, {"smiles": "N/C(=N\\OC(=O)Nc1ccccc1)c1ccccc1", "growth inhibition": "42.1%"}, {"smiles": "O=C1c2ccccc2C(=O)c2cc(N3C(=O)C=CC3=O)ccc21", "growth inhibition": "90.7% (active)"}, {"smiles": "CCCCN=C(c1ccc(O)cc1)c1ccc(OC)cc1O", "growth inhibition": "42.7%"}, {"smiles": "Cc1ccc(S(=O)(=O)c2cc(O)c(O)c3ccc(Br)cc23)cc1", "growth inhibition": "79.5% (active)"}, {"smiles": "CC(C)(C)NC(=S)N/N=C/c1cc(Cl)cc(Cl)c1O", "growth inhibition": "77.1% (active)"}, {"smiles": "Oc1ccc2c(c1)OCC1c3ccccc3OC21", "note": "(stereo not given)", "growth inhibition": "76.7% (active)"}, {"smiles": "OCCSC(=S)Nc1ccc(Cl)c(Cl)c1", "growth inhibition": "99.6% (active)"}, {"smiles": "CCCC[N-]CC(O)C[NH-].O=C(O)CC(=O)O.[Pt+2]", "note": "(stereo not given)", "growth inhibition": "11.6%"}, {"smiles": "N=C(N)c1cccc(-c2ccc(-c3ccccc3)o2)c1", "growth inhibition": "92.2% (active)"}, {"smiles": "C#CC(CC(C)C)(CC(C)C)OC(=O)Nc1ccccc1", "growth inhibition": "97.9% (active)"}, {"smiles": "CCCCOc1ccc(-c2c(COC(=O)NC)c(COC(=O)NC)c(C)n2C)cc1", "growth inhibition": "85.3% (active)"}, {"smiles": "O=C(Nc1cccc2ccccc12)OCCCCCCl", "growth inhibition": "97% (active)"}, {"smiles": "C=CCOc1ccc(/C=N/NC(N)=S)cc1", "growth inhibition": "88.3% (active)"}, {"smiles": "Fc1ccc2[nH]ccc2c1", "growth inhibition": "55.5%"}, {"smiles": "C=C1C(=O)[C@]23C[C@H]1CC[C@H]2[C@@]12CO[C@@H](O)[C@@H]1C(C)(C)[C@@H](O)C[C@@H]2OC3=O", "growth inhibition": "2.3%"}, {"smiles": "N#Cc1ccc([N+](=O)[O-])cc1C#N", "growth inhibition": "99.2% (active)"}, {"smiles": "N=C(N)c1ccc(Oc2ccc(Oc3ccc(C(=N)N)cc3)cc2)cc1", "growth inhibition": "70.8% (active)"}, {"smiles": "CCC=Nc1c(O)cc(-c2ccccc2)n(C)c1=O", "growth inhibition": "73.2% (active)"}, {"smiles": "COc1ccc(CN2CCCN(Cc3ccc(OC)cc3OC)C2c2cc(Cl)ccc2O)c(OC)c1", "growth inhibition": "40.6%"}, {"smiles": "CCN(CC)c1ccc(/C=C2/C[N+](C)(C)C/C(=C/c3ccc(N(CC)CC)cc3)C2=O)cc1", "growth inhibition": "79.5% (active)"}, {"smiles": "O=P1(Cc2ccccc2)c2ccccc2-c2ccccc21", "growth inhibition": "85.6% (active)"}, {"smiles": "CN(C)CCCNc1cc(O)c2c(c1O)C(=O)c1ccccc1C2=O", "growth inhibition": "99.2% (active)"}, {"smiles": "CCCCC#CC(=O)OCCCCC", "growth inhibition": "-18.9%"}, {"smiles": "CCCCCCN(CCCCCC)CCC(=O)c1ccc2cc(Cl)c3ccccc3c2c1", "growth inhibition": "78.4% (active)"}, {"smiles": "CC(C)C1=C2CCC3(C)C(CCC4C5C6OCC5(CCC6(C)C)CCC43C)C2(C)CC1", "note": "(stereo not given)", "growth inhibition": "72.5% (active)"}, {"smiles": "O=C(CC(O)(CC(=O)OCc1ccccc1)C(=O)OCc1ccccc1)OCc1ccccc1", "growth inhibition": "99.2% (active)"}, {"smiles": "CCc1c(C)[nH]c2c([N+](=O)[O-])cccc12", "growth inhibition": "95.2% (active)"}, {"smiles": "CSc1ncc2c(n1)-c1ccccc1OC2NC1CC1", "note": "(stereo not given)", "growth inhibition": "71.5% (active)"}, {"smiles": "CC(C)c1cc(O)c2c(c1O)C1CC3C(C)(C)CCC[C@]23C(=O)O1", "note": "(stereo not given in full)", "growth inhibition": "92.5% (active)"}, {"smiles": "O=C1C(=O)c2cc(Br)cc([N+](=O)[O-])c2-c2ccc(Br)cc21", "growth inhibition": "95.5% (active)"}, {"smiles": "NSc1ccccn1", "growth inhibition": "90.4% (active)"}, {"smiles": "CCCCCCCCCCCCOC(=O)C[n+]1cccc(C(=O)Nc2ccccc2)c1", "growth inhibition": "99.2% (active)"}, {"smiles": "NC(=S)SCCC(=O)O", "growth inhibition": "-31.1%"}, {"smiles": "O=C(O)Cc1ccc2c3c(cccc13)CC2", "growth inhibition": "88.1% (active)"}]}, {"test": "NCI Yeast Anticancer Drug Screen. Data for the mec2-1 strain (AID 157)", "details": "S. cerevisiae mec2-1 strain, at 5.0 µM (retest, dose inferred, filed as 0.5), active compounds read high", "procedure,_shortened": "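Test agents were screened against the mec2-1 yeast strain, with defined DNA repair or cell cycle alteration. Growth was scored as inhibition against vehicle-only controls.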", "values": [{"smiles": "CC(=O)Sc1ccc(Br)cc1", "growth inhibition": "3%"}, {"smiles": "CC(C)OCc1cccc2ccnc(COC(C)C)c12", "growth inhibition": "8%"}, {"smiles": "Nc1ccc2c(c1)C(=O)c1ccccc1-2", "growth inhibition": "3%"}, {"smiles": "O=C1Nc2ccc([N+](=O)[O-])c3c([N+](=O)[O-])ccc1c23", "growth inhibition": "11%"}, {"smiles": "Cc1ccc(NC(=O)Oc2ccc(C(C)(C)C)cc2Br)cc1NC(=O)Oc1ccc(C(C)(C)C)cc1Br", "growth inhibition": "-4%"}, {"smiles": "O=C1C(Cl)=C(Nc2ccc(S(=O)(=O)O)cc2)C(=O)c2ccccc21", "growth inhibition": "33%"}, {"smiles": "N/C(=N\\OC(=O)Nc1ccccc1)c1ccccc1", "growth inhibition": "8%"}, {"smiles": "O=C1c2ccccc2C(=O)c2cc(N3C(=O)C=CC3=O)ccc21", "growth inhibition": "50%"}, {"smiles": "CCCCN=C(c1ccc(O)cc1)c1ccc(OC)cc1O", "growth inhibition": "-1%"}, {"smiles": "Cc1ccc(S(=O)(=O)c2cc(O)c(O)c3ccc(Br)cc23)cc1", "growth inhibition": "9%"}, {"smiles": "CC(C)(C)NC(=S)N/N=C/c1cc(Cl)cc(Cl)c1O", "growth inhibition": "64%"}, {"smiles": "Oc1ccc2c(c1)OCC1c3ccccc3OC21", "note": "(stereo not given)", "growth inhibition": "38%"}, {"smiles": "OCCSC(=S)Nc1ccc(Cl)c(Cl)c1", "growth inhibition": "10%"}, {"smiles": "CCCC[N-]CC(O)C[NH-].O=C(O)CC(=O)O.[Pt+2]", "note": "(stereo not given)", "growth inhibition": "-10%"}, {"smiles": "N=C(N)c1cccc(-c2ccc(-c3ccccc3)o2)c1", "growth inhibition": "4%"}, {"smiles": "C#CC(CC(C)C)(CC(C)C)OC(=O)Nc1ccccc1", "growth inhibition": "1%"}, {"smiles": "CCCCOc1ccc(-c2c(COC(=O)NC)c(COC(=O)NC)c(C)n2C)cc1", "growth inhibition": "14%"}, {"smiles": "O=C(Nc1cccc2ccccc12)OCCCCCCl", "growth inhibition": "-2%"}, {"smiles": "C=CCOc1ccc(/C=N/NC(N)=S)cc1", "growth inhibition": "13%"}, {"smiles": "Fc1ccc2[nH]ccc2c1", "growth inhibition": "-22%"}, {"smiles": "C=C1C(=O)[C@]23C[C@H]1CC[C@H]2[C@@]12CO[C@@H](O)[C@@H]1C(C)(C)[C@@H](O)C[C@@H]2OC3=O", "growth inhibition": "-19%"}, {"smiles": "N#Cc1ccc([N+](=O)[O-])cc1C#N", "growth inhibition": "-46%"}, {"smiles": "N=C(N)c1ccc(Oc2ccc(Oc3ccc(C(=N)N)cc3)cc2)cc1", "growth inhibition": "39%"}, {"smiles": "CCC=Nc1c(O)cc(-c2ccccc2)n(C)c1=O", "growth inhibition": "35%"}, {"smiles": "COc1ccc(CN2CCCN(Cc3ccc(OC)cc3OC)C2c2cc(Cl)ccc2O)c(OC)c1", "growth inhibition": "19%"}, {"smiles": "CCN(CC)c1ccc(/C=C2/C[N+](C)(C)C/C(=C/c3ccc(N(CC)CC)cc3)C2=O)cc1", "growth inhibition": "-19%"}, {"smiles": "O=P1(Cc2ccccc2)c2ccccc2-c2ccccc21", "growth inhibition": "-17%"}, {"smiles": "CN(C)CCCNc1cc(O)c2c(c1O)C(=O)c1ccccc1C2=O", "growth inhibition": "18%"}, {"smiles": "CCCCC#CC(=O)OCCCCC", "growth inhibition": "4%"}, {"smiles": "CCCCCCN(CCCCCC)CCC(=O)c1ccc2cc(Cl)c3ccccc3c2c1", "growth inhibition": "-28%"}, {"smiles": "CC(C)C1=C2CCC3(C)C(CCC4C5C6OCC5(CCC6(C)C)CCC43C)C2(C)CC1", "note": "(stereo not given)", "growth inhibition": "6%"}, {"smiles": "O=C(CC(O)(CC(=O)OCc1ccccc1)C(=O)OCc1ccccc1)OCc1ccccc1", "growth inhibition": "-2%"}, {"smiles": "CCc1c(C)[nH]c2c([N+](=O)[O-])cccc12", "growth inhibition": "8%"}, {"smiles": "CSc1ncc2c(n1)-c1ccccc1OC2NC1CC1", "note": "(stereo not given)", "growth inhibition": "18%"}, {"smiles": "CC(C)c1cc(O)c2c(c1O)C1CC3C(C)(C)CCC[C@]23C(=O)O1", "note": "(stereo not given in full)", "growth inhibition": "9%"}, {"smiles": "O=C1C(=O)c2cc(Br)cc([N+](=O)[O-])c2-c2ccc(Br)cc21", "growth inhibition": "52%"}, {"smiles": "NSc1ccccn1", "growth inhibition": "9%"}, {"smiles": "CCCCCCCCCCCCOC(=O)C[n+]1cccc(C(=O)Nc2ccccc2)c1", "growth inhibition": "97% (active)"}, {"smiles": "NC(=S)SCCC(=O)O", "growth inhibition": "-6%"}, {"smiles": "O=C(O)Cc1ccc2c3c(cccc13)CC2", "growth inhibition": "12%"}]}]}
